Compound activity from PubChem.
In the library only some 2.9% were active in any assay of this set; here they are far more common.
Shn3 3UTR inh: reduction of Shn3 3'UTR firefly luciferase signal, primary screen, Schnurri-3 inhibitor project, cell-based, Clone20 osteoblasts, set 2; Clone20 osteoblast Shn3 3'UTR firefly luciferase, 24 h; inhibition, % at 12.5 µM; hit rate 0.52% among 360,000; AID 588674, 2011;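 active = mean inhibition of at least 75% with every replicate also reaching 75%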;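 note: 0% = median of neutral control wells and 100% = pilot-screen positive control compound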
Peg3 prom inh: Peg3 promoter-driven luciferase inhibitors, primary screen, cell-based, HeLa, luciferase luminescence; HeLa PEG-Prom luciferase reporter, overnight; inhibition, % at 20 µM; hit rate 1.7% among 360,000; AID 588405, 2011;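 active = inhibition of at least 50% at 20 µM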
KKLEB tox: cytotoxicity in KKLEB CF airway cells, primary screen, cytotoxicity control for CF NF-kB inhibitor project, cell-based, uHTS, fluorescence assay plates; KKLEB CF airway cells viability, ATPlite luminescence, overnight; hits give low values; cells stimulated with P. aeruginosa culture filtrate; activity change (cytotoxicity), % at 5 µM; hit rate 0.36% among 360,000;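 active = corrected activity change at or below -50% at 5 µM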
CF NFkB block: inhibitors of PAF-induced NF-kB signaling, primary screen, cell-based, GFP fluorescence, uHTS; KKLEB NF-kB-GFP reporter, GFP fluorescence overnight; inhibition, % at 5 µM; hit rate 0.86% among 360,000; AID 588850, 2011;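 active = at least 50% inhibition at 5 µM, scaled per plate between neutral and stimulator controls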;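 note: PAF is a Pseudomonas aeruginosa culture filtrate used as stimulus; plate controls were PAF-stimulated DMSO wells for no effect and unstimulated DMSO wells for full effect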
LMP1 NFkB inh: EBV LMP1-driven NF-kappaB luciferase reporter inhibitors, primary screen, cell-based, luminescence, single point; LMP1-induced NF-kappaB luciferase reporter cells; inhibition, % at 12.5 µM; hit rate 0.69% among 350,000; AID 504558, 2011; in the data active = inhibition above about 41%;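 note: 0% = neutral control wells and 100% = reference inhibitor control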
HIF-2a inh: HIF-2a reporter inhibitors, primary screen, luminescence, 786-0 RCC cells; 786-0 RCC cells HIF-2a reporter, luciferase luminescence, overnight; inhibition, % at 18.8 µM; hit rate 0.72% among 360,000; AID 624352, 2012;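 active = inhibition of the luminescence signal of 40% or more relative to plate controls, in a single-dose primary screen at 18.75 µM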
Mdm2 MdmX conf: retested Mdm2-MdmX interaction blockers, confirmation, cell-based, luminescence, single concentration, set 2; shares compounds with HIF-2a inh; SaOS-2 split-luciferase Mdm2/MdmX complementation; inhibition, % at 8 µM; hit rate 99% among 740; AID 504601, 2011;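 active = mean inhibition of the luminescence signal across two replicates at or above 26 percent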
HIF-2a conf: HIF-2a reporter inhibitor retest, confirmation, luminescence, 786-0 RCC cells | shares compounds with HIF-2a inh | inhibition, % at 18.8 µM | HIF-2a luciferase reporter luminescence, overnight | hit rate 56% among 1,800;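 active = mean inhibition across four replicates of at least 40 percent at the single tested concentration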
HIF-1a counter: HIF-1a luciferase reporter signal reduction – MiaPaCa-2 cells, single concentration, counter-screen for HIF-2a inhibitor project, confirmation; shares compounds with HIF-2a inh; MiaPaCa-2 HIF-1a luciferase reporter, desferoxamine, overnight; inhibition, % at 18.8 µM; hit rate 72% among 1,800;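 active = mean inhibition of the reporter signal across four replicates at the single tested dose of 50% or more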
* = called active by the depositor; x = no result given.

SMILES	Shn3 3UTR inh	Peg3 prom inh	KKLEB tox	CF NFkB block	LMP1 NFkB inh	HIF-2a inh	others
Cn1nnnc1Sc1ncnc2scc(-c3ccc(F)cc3)c12	93*	97*	-45	60*	71*	78*	Mdm2 MdmX conf=103*
Oc1c(C(c2ccccn2)N2CCCCC2)cc(Cl)c2cccnc12 (stereo unspecified)	20	23	-9	-9	-1	13
Cc1nc2nc(SCc3ccccc3)[nH]n2c(=O)c1C	2	-8	2	-1	4	-11
Cc1ccc(NC(=O)c2cc3ccccc3oc2=O)cc1S(=O)(=O)N(C)C	84	77*	-20	-1	64*	81*	HIF-2a conf=88*;HIF-1a counter=88*
NC(Cc1ccccc1)c1csc(NC(=O)c2cccc(OC(F)(F)F)c2)n1 (stereo unspecified)	-1	99*	-11	-10	x	65*	HIF-2a conf=6;HIF-1a counter=106*
C=C1CC2(CC(c3ccccc3)OC(c3ccccc3)C2)OC1=O (stereo unspecified)	97*	96*	-66*	78*	-3	87*	HIF-2a conf=91*;HIF-1a counter=106*
O=C(Nc1cccc(S(=O)(=O)C(F)(F)F)c1)[C@H]1C[C@H](O)[C@@H](CO)O1	4	0	-9	15	x	10
COc1ccc(/C=N/NC(=O)c2ccc(-c3ccccc3)cc2)cc1O	7	-9	9	28	-1	5
CCCn1cc(CN2CCC(Oc3ccc(C(=O)N4CCCC4)cc3)CC2)c(C)n1	0	-1	0	1	6	1
C[C@@H](O)CNC(=O)c1[nH]cnc1C(=O)Nc1ccc(CNC(=O)OC(C)(C)C)cc1	-1	28	8	-7	7	10
O=C(COC(=O)c1ccccc1C(=O)c1ccc(Cl)c([N+](=O)[O-])c1)NC1CC1	70	99*	-66*	105*	50*	84*	Mdm2 MdmX conf=103*;HIF-2a conf=30;HIF-1a counter=101*
O=C(Nc1nnc(SCc2cccnc2)s1)C1CC(=O)N(c2ccc(F)cc2)C1 (stereo unspecified)	-5	12	29	-24	-4	-3
COc1cc(/C=N/NC(=O)c2cccc([N+](=O)[O-])c2)ccc1OCc1ccccc1	-32	-55	-20	8	-2	11
O=C(OCn1ncc(Cl)c(Cl)c1=O)c1ccc(F)cc1	x	x	x	x	x	x	Mdm2 MdmX conf=103*
CC(NC(=O)CCc1nnc(-c2ccc(-c3ccccc3)cc2)o1)c1nccs1 (stereo unspecified)	50	-73	-4	10	10	40*	HIF-2a conf=51*;HIF-1a counter=37
O=C(CCC(=O)N1CCOCC1)c1ccc(F)cc1	-15	-27	8	10	-5	-38
CCn1c2ccccc2c2cc(NC(=O)COC(=O)c3ccc(O)cc3)ccc21	-24	-8	12	-20	-22	-3
COc1ccc(CCNC(=O)c2ccc3c(SCC(=O)O)c4c(nc3c2)CCCC4)cc1OC	-4	7	-19	11	-7	11
COc1ncnc2c1oc1nc(CC(C)C)c3c(c12)CCCC3	17	9	-6	12	5	14
CCCCC[C@H]1CN(C2CCCCC2)C(=O)[C@@H]1CC(=O)NCc1ccccc1	-4	10	-7	-3	-10	5
CCCCn1c(/C=N/Nc2nc3ccccc3[nH]2)nc2ccccc21	64	-29	-6	2	15	-135
